RMI FANCM FP – RMI-FANCM interaction inhibition; FP signal (polarization) at 33 µM; AID 1159607; Fluorescence polarization, RMI core complex with F-MM2 peptide; hits give low values; actives 0.58% (n = 70,000); in the data active = FP signal below about 40
* hit, by the source's call; ! = not confirmed by another sample. The sample as a whole holds a higher share of hits than the screen did.

For Cc1ccc(-n2c(C)nc3ccc(NC(=O)Nc4ccc(F)c(Cl)c4)cc3c2=O)cc1 the results were RMI FANCM FP 72.
For O=S(=O)(c1ccc2c(c1)CCCC2)N1CCN(c2ccc(-c3ccco3)nn2)CC1 the results were RMI FANCM FP 73.
For Oc1c(Br)cc(Br)cc1C=Nc1ccccc1F the results were RMI FANCM FP -4*.
Screening CC1=C(C)CC2C(=O)N(C(Cc3ccccc3)C(=O)O)C(=O)C2C1 (stereo unspecified) returned RMI FANCM FP 57.
For N=C(N)Sc1cnc2ccccc2n1 the results were RMI FANCM FP 37*.
`Cc1ccc2oc(=O)cc(CN3CCOCC3)c2c1` gave RMI FANCM FP 63.
Screening CN(C)CCCN1CNC(=S)NC1 returned RMI FANCM FP 56.
For CCOC(=O)c1c(C)[nH]c(C(=O)CSc2ccc(Cl)cc2)c1C the results were RMI FANCM FP 71.
`CCOCCCN1COc2ccc3c(=O)c(-c4ccc(Cl)cc4)coc3c2C1` gave RMI FANCM FP 63.
Screening S=c1[nH]cc2ccccn12 returned RMI FANCM FP 18*.
For NC(=O)c1ccsc1NC(=O)c1cc(-c2ccccc2)nc2ccccc12 the results were RMI FANCM FP 61.
For O=C(CN1C(=O)/C(=C\c2cccs2)SC1=S)Nc1cccc(Br)c1 the results were RMI FANCM FP 59.
For C=CCn1c(SCC(=O)Nc2ccc(F)c(Cl)c2)nc2sc3c(c2c1=O)CCC3 the results were RMI FANCM FP 84.
For Cc1cccc(CC(=O)NCCn2ncc3c(=O)n(Cc4cccc(Cl)c4)cnc32)c1 the results were RMI FANCM FP 66.
For COc1ccc(NC(=O)CC2SC(=N)NC2=O)c([N+](=O)[O-])c1 (stereo unspecified) the results were RMI FANCM FP 64.
`CC(=O)N1CC(C)=C(C#N)C1O` (stereo unspecified) gave RMI FANCM FP -1*.
Screening Cc1nnc(SCC(=O)Nc2cc(C(F)(F)F)ccc2Cl)n(N)c1=O returned RMI FANCM FP 60.
For CCOC(=O)N1CCN(CC(O)COc2ccc(-c3ccccc3)cc2)CC1 (stereo unspecified) the results were RMI FANCM FP 65.
COCCN1CCCc2ccc(N)cc21 was read as RMI FANCM FP -72*.
For O=C(Cc1cccs1)NCc1ccc2[nH]c3c(c2c1)CCCC3 the results were RMI FANCM FP -1*.
`Cc1cc(NS(=O)(=O)c2ccc(NC(=O)c3ccc(Br)o3)cc2)no1` gave RMI FANCM FP 66.
COc1ccc(-c2cccc(NC(=O)Nc3ccccc3F)c2)nn1 was read as RMI FANCM FP 70.
O=C(CCN1C(=O)/C(=C\c2ccccc2F)SC1=S)N1CCN(c2ccccc2)CC1 was read as RMI FANCM FP 59.
`O=C(Nc1ccc2c(c1)CN(C(=O)c1ccccc1)CC2)c1ccc(F)cc1F` gave RMI FANCM FP 65.
For COc1ccc(CCNC(=O)CSc2ncnc3[nH]ncc23)cc1OC the results were RMI FANCM FP 55.
For CN(C)C(CNC(=O)c1cccs1)c1cccc2ccccc12 (stereo unspecified) the results were RMI FANCM FP 50.
Screening O=C(CSc1nc2c(c(=O)n1-c1ccc([N+](=O)[O-])cc1)SCC2)N1CCCc2ccccc21 returned RMI FANCM FP 24*.
Cc1ccc(-c2noc(-c3cccn(CC(=O)Nc4ccc(F)cc4F)c3=O)n2)cc1 was read as RMI FANCM FP 95.
For N#Cc1ccc(-c2cccnc2)[nH]c1=O the results were RMI FANCM FP 58.
Screening CC(=O)N1CCN(c2c(C)cnc3c2c(=O)n(CC(=O)Nc2cccc(F)c2)c(=O)n3C)CC1 returned RMI FANCM FP 67.
`C=CCn1c(SCCC(=O)Nc2ccc(OC)cc2)nc2sc3c(c2c1=O)CCCCC3` gave RMI FANCM FP 82.
Screening CC1=C(Cl)C(O)=CC(=O)C12Oc1cc(O)c(Cl)c(C)c1C2=O (stereo unspecified) returned RMI FANCM FP 11*.
For COCC(=O)N1CCCc2ccc(NS(=O)(=O)c3ccc(C)c(Cl)c3)cc21 the results were RMI FANCM FP 71.
Cc1cc2cc(CNC(=O)c3ccccc3Br)ccc2n1C was read as RMI FANCM FP 55.
Screening COc1ccc(OC)c(S(=O)(=O)Nc2cc(Sc3ccccc3)c(O)c3ccccc23)c1 returned RMI FANCM FP 61.
For CCOCC(=O)Nc1ccc2c(c1)C(=O)Nc1cc(C)ccc1O2 the results were RMI FANCM FP 68.
For O=C(OCCOc1ccc(Cl)cc1Cl)c1ccccc1Cl the results were RMI FANCM FP 57.
Screening COc1ccc(-c2c3c(nc4sc(C(=O)Nc5ccc(F)cc5)c(N)c24)CC(C)(C)CC3=O)cc1 returned RMI FANCM FP 70.
For Fc1ccc(-c2csc(N/N=C\c3ccccc3)n2)cc1 the results were RMI FANCM FP 56.
`O=C(NCCn1nc(-c2ccccc2)ccc1=O)Nc1ccc(F)cc1` gave RMI FANCM FP 71.
For CCS(=O)(=O)N1CCN=C1SCc1cccc2ccccc12 the results were RMI FANCM FP 58.
`C/C(=N/Nc1ccccc1)c1cc(Cl)cc(Cl)c1O` gave RMI FANCM FP 45.
Screening Fc1ccc2nc(Nc3nnc(-c4cccs4)o3)sc2c1 returned RMI FANCM FP 84.
For N#Cc1sc2sc(C#N)c(-c3cccs3)c2c1N the results were RMI FANCM FP 70.
For Cc1cc(F)ccc1S(=O)(=O)ON1C(=O)c2ccccc2C1=O the results were RMI FANCM FP 27*.
For C=C1CCC2C(CC2(C)C)C(=C)CC/C1=N\O (stereo unspecified) the results were RMI FANCM FP 64.
`CCOc1ccc(N2C(=O)S/C(=C\C=C\c3ccco3)C2=O)cc1` gave RMI FANCM FP 54.
For C(=C\c1ccccc1)/CN1CCN(C(c2ccccc2)c2ccccc2)CC1 the results were RMI FANCM FP 54.
Cc1ccsc1C1C2=C(CCCC2=O)Nc2c1c(=O)n(C)c(=O)n2C (stereo unspecified) was read as RMI FANCM FP 55.
For Cn1ccnc1N1CCN(C(=O)c2ccc(S(=O)(=O)N3CCCC3)cc2)CC1 the results were RMI FANCM FP 65.
`CCOc1ccc(/C=C2\Oc3c(ccc(O)c3CN3CC4CC(C3)c3cccc(=O)n3C4)C2=O)cc1` (stereo unspecified) gave RMI FANCM FP 81.
Screening COc1ccc(-c2c(C#N)c(N)nc3c2CN(C)CC3)c(OC)c1OC returned RMI FANCM FP -4*.
For CCn1c(SCc2nc(-c3ccc(Cl)cc3)no2)nc2ccccc2c1=O the results were RMI FANCM FP 81.
For COCCN1CCCc2ccc(NS(=O)(=O)c3cccc(C)c3)cc21 the results were RMI FANCM FP 61.
CSc1ccc2nc(NCc3ccccc3)sc2c1 was read as RMI FANCM FP 57.

Screening data deposited in PubChem BioAssay by Small Molecule Screening Facility, UW Madison.
